High-throughput results: PubChem BioAssay, National Center for Advancing Translational Sciences (NCATS)
PK Bst: modulators of Bacillus stearothermophilus pyruvate kinase; actives 1.2% (n = 51,000); Potency, µM; AID 361; purified pyruvate kinase, luminescence ATP production; ribose 5-phosphate activator present at AC10; in the data active = potency below about 11 µM; inconclusive = mostly about 12 µM to 25 µM;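 the screen sought inhibitors and activators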;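 also: scaled between full activation by ribose 5 phosphate and full inhibition by luteolin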
HEK293 cAMP ctrl: parental HEK293 cAMP activation (counter-screen). parental HEK293 CNG cAMP sensor, membrane potential fluorescence. Potency, µM (titrated, usually from 57.1 µM), inactives show at the highest dose activation, hits mostly activators. actives 2.5% (n = 73,000); active = well fitted activation curve with a large enough effect; inconclusive = small, poorly fitted or top-dose-only effect; inactive = no such curve, though single readings can be large or run the other way; also: % of control where 0% means no effect; nearly all actives have a fitted effect of over 55% in size
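Parental HEK 293 cells stably expressing a cAMP-gated CNG channel were loaded with membrane potential dye containing 100 uM RO 20-1724 for 60 min. Compound added for 30 min; depolarization read as fluorescence intensity at 590 nm.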
TSHR ag: TSH receptor (human) agonism; Potency, µM (series often up to 57.1 µM), for the others: at the top dose activation, actives largely listed as activators; HEK293-CNG-TSHR cells (CNG channel as cAMP sensor), membrane potential dye, cAMP; actives 0.48% (n = 73,000); P16473; active = well fitted activation curve with a large enough effect in the main read-out, with a control signal flat, not every such curve was filed as active; inconclusive = small, poorly fitted or top-dose-only effect, or a change in a side signal; inactive = no such curve, though single readings can be large or run the other way; % of control where 0% means no effect;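 also: the control signal comes from parental cells without the receptor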
Target sequence (P16473 whole entry, looked up): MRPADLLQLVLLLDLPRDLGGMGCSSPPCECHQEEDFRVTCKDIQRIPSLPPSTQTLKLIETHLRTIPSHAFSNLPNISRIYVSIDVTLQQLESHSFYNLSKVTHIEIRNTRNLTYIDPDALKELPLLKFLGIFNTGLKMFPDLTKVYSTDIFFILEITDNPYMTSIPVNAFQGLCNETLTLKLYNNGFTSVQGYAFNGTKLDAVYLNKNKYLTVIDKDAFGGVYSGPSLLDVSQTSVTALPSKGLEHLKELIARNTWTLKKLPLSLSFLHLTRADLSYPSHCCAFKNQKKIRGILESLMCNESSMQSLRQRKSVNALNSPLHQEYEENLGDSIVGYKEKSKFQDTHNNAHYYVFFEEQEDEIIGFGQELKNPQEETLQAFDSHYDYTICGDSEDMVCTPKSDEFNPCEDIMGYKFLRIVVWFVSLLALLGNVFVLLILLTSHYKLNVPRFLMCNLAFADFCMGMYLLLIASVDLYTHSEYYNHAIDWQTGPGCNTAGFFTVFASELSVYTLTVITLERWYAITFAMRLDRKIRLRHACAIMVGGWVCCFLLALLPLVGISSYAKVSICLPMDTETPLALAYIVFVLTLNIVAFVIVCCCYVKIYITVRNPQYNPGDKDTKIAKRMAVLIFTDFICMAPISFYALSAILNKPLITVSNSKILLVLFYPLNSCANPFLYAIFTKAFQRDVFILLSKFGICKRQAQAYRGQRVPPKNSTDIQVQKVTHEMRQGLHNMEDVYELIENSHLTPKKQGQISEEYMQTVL
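HEK 293 cells stably expressing TSHR and a modified CNG channel, with CNG-only parental cells as counterscreen, were preloaded 60 min at room temperature with membrane potential dye containing 100 uM RO 20-1724. Compound exposure was 30 min, and depolarization was read as fluorescence at 590 nm.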
GBA mod: alters purified human glucocerebrosidase activity | P04062 | purified enzyme, resorufin glucoside fluorescence (screen aimed at inhibitors), 20 min | Potency, µM | actives 1.1% (n = 48,000) | AID 360; in the data active = potency below about 15 µM; inconclusive = mostly about 16 µM to 33 µM;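 also: the screen sought inhibitors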
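Normal human glucocerebrosidase (0.2 nM final) was assayed with resorufin β-D-glucopyranoside (30 uM final) in 50mM citric acid/KH2PO4, 10mM sodium taurocholate, 0.01% tween-20, pH 5.9. Compounds were titrated; fluorescence (Ex 548, Em 600) read after 20 min at RT.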
* hit, by the source's call; i = inactive; ? = inconclusive; . = not tested or not shown; [ ] = remark or other dose. Shown are actives, neighbours in structure and some others; about 4% of the full set was active somewhere. Potency is read from the fitted curve at half-maximal effect.

SMILES	PK Bst	HEK293 cAMP ctrl	TSHR ag	GBA mod
O=C(O)[C@@H]1[C@@H](C(=O)Nc2ncccn2)[C@@H]2C=C[C@@H]1O2	.	-3%[11.4 µM]	-1%[11.4 µM]	.
C[C@@H](N)/C(N)=N/O	.	2%[11.4 µM]	-2%[11.4 µM]	.
CCOC(=O)c1ccc(NC(=O)C2CCN(S(=O)(=O)CC)CC2)cc1	>57	-6%	-1%	i
NCCc1nc(-c2nc(C(=O)O)cs2)cs1	.	-8%[11.4 µM]	0%[11.4 µM]	.
O=C(OCC(=O)N1CCN(C(=O)c2ccco2)CC1)c1ccccc1OCc1ccc(Cl)cc1	.	25µM*	?	>77
O=C(O)c1cc(=O)[nH]c(SCc2ccccc2)n1	.	2%[11.4 µM]	-4%[11.4 µM]	.
COc1ccc(-c2nnc(CSc3nc4ccccc4c(=O)n3C)o2)cc1OC	>57	25µM*	?	>77
CC(=O)Nc1ccc(S(=O)(=O)Nc2cccc(-c3nc4cc(C)ccc4o3)c2)cc1	>57	-3%	3%	7.9*
Cc1cccc(NC(=O)c2sc3nc(-c4ccc(F)cc4)cn3c2C)n1	>57	20µM*	?	.
Nc1nncn1C(=O)c1c(Cl)cccc1Cl	?	7%	.	>77
NC(=O)SCC(=O)Nc1ccc2ncccc2c1	.	-36%[11.4 µM]	?	.
COc1ccc(CNc2ccnc(-c3ccccc3C(F)(F)F)n2)c(OC)c1	.	7.9µM*	?	.
CCOC(=O)c1c(C)[nH]c(C(=O)Nc2ccc3c(c2)OCO3)c1C	i	-6%	-16%	13*
Cn1cc(Cl)c(C(=O)N(Cc2ccccc2)c2ccccn2)n1	.	7%	8%	.
COc1ccc(-c2nnc(COc3ccc4ccccc4c3)o2)cc1OC	.	4µM*	?	.
CCCOC(=O)c1ccc(Nc2cc(C)nc3ncnn23)cc1	11*	22%	1%	>77
CC(C)CCn1nnnc1C(c1ccc(F)cc1)N1CCN(C(=O)c2ccco2)CC1 (stereo unspecified)	>57	16%	17%	>77
COc1ccccc1-c1cc(C(=O)Nc2cc(C)n(Cc3ccc(Cl)cc3)n2)no1	>57	3.2µM*	?	>77
Clc1ccc(C2=Nn3c(nnc3-c3n[nH]c4c3CCC4)SC2)cc1	>57	25µM*	?	?
COc1ccc(OC)c2c(=S)c3ccccc3[nH]c12	.	-5%	-18%	.
COCCn1c(SCc2csc(-c3ccccc3)n2)nc2ccccc21	>57	32µM*	?	>77
O=C(COC(=O)C12CC3CC(CC(O)(C3)C1)C2)NC(=O)NCc1ccco1	>57	2%	-9%	>77
CCOc1cccc(-c2nnc3sc(COc4ccc(C)cc4)nn23)c1	>57	25µM*	?	>77
c1ccc(CC2CCN(c3nc(N4CCOCC4)nc(N4CCOCC4)n3)CC2)cc1	>57	-1%	7.9µM*	>77
CCC/C=C(\CCC)C(NC(=O)c1ccc(C(F)(F)F)cc1)c1ccc(C(F)(F)F)cc1 (stereo unspecified)	.	27%	15%	.
SMILES	PK Bst	HEK293 cAMP ctrl	TSHR ag	GBA mod
c1ccc(CSc2nnnn2-c2cccc3ccccc23)nc1	7.4*	6%	4%	>77
CN(Cc1ccccc1)c1oc(COc2ccccc2F)nc1C#N	.	25µM*	?	.
O=S(=O)(O)c1cc(N=[N+]([O-])c2cc(S(=O)(=O)O)c3ccccc3c2)cc2ccccc12	.	0%[11.4 µM]	-1%[11.4 µM]	.
N#CCSc1nc2cc(C(=O)N3CCC(C(N)=O)CC3)ccc2c2nc3ccccc3n12	0.47*	-3%	23%	>77
COC(=O)C/C=C\[C@@H](C)[C@@H](/C=N\OCC[C@@H]1C=C[C@H](OC(C)=O)[C@H](COC(C)=O)O1)OC	.	7%[11.4 µM]	-4%[11.4 µM]	.
Cn1c(=O)c2c(ncn2CN2CCN(Cn3cnc4c3c(=O)n(C)c(=O)n4C)CC2)n(C)c1=O	.	1%[11.4 µM]	-3%[11.4 µM]	.
Cn1c(/C(C#N)=C(\O)CN2CCN(Cc3ccccc3)CC2)nc2ccccc21	>57	32µM*	?	>77
COc1cccc2c1[C@@H]1CN(CCCCn3c(=O)[nH]c4c(sc5ncc(-c6ccccc6)nc54)c3=O)C[C@H]1CO2	.	-77%	?	.
Cc1ccc(C)c2[nH]c(=O)c(CN(Cc3nnnn3C3CCCCC3)CC3CCCO3)cc12 (stereo unspecified)	>57	25µM*	?	>77
O=C(Nc1ccccc1N1CCN(c2ccccc2)CC1)C1CCCCC1	>57	7.9µM*	?	>77
Cc1ccc(-c2nnc3n2N=C(c2ccc(Br)cc2)CS3)cc1	.	15%	11%	.
N#Cc1nc(-c2cccs2)oc1N1CCN(c2ccccc2)CC1	.	20µM*	?	8.3*
Cc1ccc(-n2c(SCC(=O)NCc3ccco3)nc3sc(C)c(C)c3c2=O)cc1	>57	-2%	15%	>77
C[C@@H](COc1ccc(/C=C\c2ccccc2)cc1)[N+](C)(C)C	.	14%	10%	.
Cc1ccc(S(=O)(=O)N2CCCC(C(=O)NC3=NCCS3)C2)cc1 (stereo unspecified)	6.3*	-3%	2%	?
Nc1c(S(N)(=O)=O)cc(S(N)(=O)=O)cc1S(N)(=O)=O	.	1%[11.4 µM]	4%[11.4 µM]	.
CC1(C)Cc2ccccc2-c2nnc(-c3cccnc3)n21	>57	3%	7%	>77
